Measured values: the supplement of paper PMC6555819

How the values were obtained:
Test in all cases: PBM binding z-score (relative to random genomic background probes); higher = stronger binding; sequences stand for … in GC…GCGATTGACAGCGTAGAATGAAGG
[1] = tested on: PPARg:RXRa DBDmut IVT, anti-RXR (DBD mutation: RXRa K156A/R161A, NR concentration 270 nM, RXRa partner concentration 90 nM)
Summary of the method: (§1)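 On custom Agilent 4×180K arrays, double-stranded probes with 34-nt variable regions carried direct-repeat seeds, single-nucleotide variants, half-site ablations or random human genomic background. Ligand-free nuclear receptor dimers were applied for 1 h, and binding was read with antibodies against each partner (one per run). Binding z-scores come from regression-normalized fluorescence, with the random background probes as reference.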

[2] = tested on: PPARg:RXRa IVT, anti-PPARg (NR concentration 270 nM, RXRa partner concentration 90 nM)
Summary of the method: as §1

[3] = tested on: PPARg DBDmut:RXRa IVT, anti-PPARg (DBD mutation: PPARg1 K132A/R137A, NR concentration 270 nM, RXRa partner concentration 90 nM)
Summary of the method: as §1

[4] = tested on: PPARg DBDmut IVT, anti-PPARg (DBD mutation: PPARg1 K132A/R137A, NR concentration 270 nM)
Summary of the method: as §1

[5] = tested on: PPARg homodimer (NR concentration 180 nM)
Summary of the method: as §1

[6] = tested on: PXR:RXRa (NR concentration 270 nM, RXRa partner concentration 90 nM)
Summary of the method: as §1

[7] = tested on: PXR homodimer (NR concentration 270 nM)
Summary of the method: as §1

[8] = tested on: RARa:RXR (NR concentration 270 nM, RXRa partner concentration 90 nM)
Summary of the method: as §1

[9] = tested on: RARa homodimer (NR concentration 270 nM)
Summary of the method: as §1

[10] = tested on: RARb:RXRa (NR concentration 270 nM, RXRa partner concentration 90 nM)
Summary of the method: as §1

Sequence	PBM binding z-score [1]	PBM binding z-score [2]	PBM binding z-score [3]	PBM binding z-score [4]	PBM binding z-score [5]	PBM binding z-score [6]	PBM binding z-score [7]	PBM binding z-score [8]	PBM binding z-score [9]	PBM binding z-score [10]
CAGACTAGGTCACCGGAAGGTCAAAGTCCGCATG	7.28	7.61	0.753	0.84	6.86	5.81	1.7	6.81	2.04	5.34
CCGACTGGGGCAGAAAGGTTACTATACCATCCGG	2.21	1.68	-0.665	-1.26	0.373	0.533	-0.207	1.18	-0.156	1.53
GCTATTGGTTGAAAGGGCAACCGAATGATTCTCG	0.217	0.624	0.114	-0.668	0.512	0.73	0.0657	1.48	0.176	1.87
CAAACTAGGTCAAGTGGTCAAAGTCCGCTTCCCG	8.23	8.54	2.88	1.21	2.1	2.11	0.168	3	0.47	4.38
TCATATAGGGAAATGCTAGGTGAAAGTCCGATCT	2.89	1.33	1.18	0.79	0.712	0.607	0.552	0.746	0.849	0.226
TCGAGTAGGTTACCAATGTGGCATTCAGCTTTCT	3.64	2.82	-0.0688	-0.478	-0.26	0.165	-0.485	0.147	-1.11	0.736
ATACCAAGGTGATCGTGAGGTCGTGGATACTAAC	0.55	1.38	0.414	0.297	1.2	2.53	0.492	3.03	0.48	1.65
GCTGCTAGGTCACCTGATGGTCAGCTAAAGCTCG	4.7	4.09	0.447	0.446	1.57	1.2	-0.963	2.67	-0.925	3.86
CAAACTAGGTCACGCAAGGTCAAAGTCGAATGAC	8.48	9.3	4.39	5.78	5.5	7.23	3.2	6.68	4.04	5.5
CAAACTAGGTCACAGAGGTCAAGGTCCGTGCGTA	8.45	9.01	2.38	2.54	4.67	6.54	10	7.58	2.96	5.46
CGTCCAAGGTCATAGTAGGTCAGTGAAGACAGAT	4.15	5.33	1.45	-0.159	2.97	5.67	2.73	5.14	1.92	5.12
ACTTACGCGTCAACGAGGTTATAGCACGCGTATA	-0.0489	0.00944	0.527	-0.0395	0.374	1.04	-0.0402	1.15	0.181	0.516
TCTACTAGGTCAACGATGGTCAGCTAATCTGCTA	7.66	7.96	1.25	1.79	1.93	1.93	0.246	2.54	1.28	4.23
CCTAGTTGGTCAACGTCACACACGCTATAGGTAC	2.03	1.8	0.867	0.424	1.37	0.444	0.536	0.716	1.34	1.21
CCGACTGCGGCAGAAAGGTTACCATACCATCCGG	-0.1	0.0365	-0.709	-0.931	0.55	1.05	-0.0131	1.42	-0.186	1.29
GCAGACAGGTGAAACGCAGGTAACTCAGGGTGGC	0.989	0.639	-1.03	-0.587	-0.666	-0.437	-0.625	0.284	-0.853	0.575
CCTTCCGGGTCACTCCAGGTTATAGCATCGGAGT	3.76	4.8	0.383	-0.795	1.88	4.83	0.335	3.65	0.518	3.77
ACTCGGAGGACAAAGATCAGAGCTACGCCAGTGA	0.131	-0.127	-1.09	-0.113	-0.398	-0.522	-0.433	-0.384	-0.637	0.778
TATGCAGGGTCAAAGGCCAGAGTACGAATGTCGA	1.27	3.92	0.572	0.66	2.29	4.49	-0.344	6.18	-0.114	4.34
TCATATAGGTAAATAGGTGAAAGTCCGTAAGTTA	5.74	6.26	1.25	1.38	1.18	1.13	0.363	1.44	1.54	0.905
ATATGTAGGTTAGCTGGGGTCATTCAAACTAGGC	7	6.34	2.93	1.75	3.19	6.37	4.83	5.84	1.69	3.18
CTCGAAAGGTCGGTTGAGGAGAGTATACGGATAA	-0.459	0.102	1.01	-0.0822	0.421	1.09	0.356	2.15	-0.00538	2.87
